According to paper PMC4336329 (PLoS ONE, 2015):
About 14,000 (4.5%) of roughly 310,000 compounds showed an effect of 50% or more. The effect is printed as a negative number. For the sample, strong results were picked, then their nearest neighbours and some compounds at random.

Target: human ether-à-go-go-related gene (hERG) potassium channel (human, UniProt Q12809)
Assay: primary screen, population patch clamp on CHO cells stably expressing hERG; higher = less effect of the substance
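Note: peak tail current of the secondary pulse compared with the same well before compound.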

Sequence of human ether-à-go-go-related gene (hERG) potassium channel (Q12809 whole entry, looked up): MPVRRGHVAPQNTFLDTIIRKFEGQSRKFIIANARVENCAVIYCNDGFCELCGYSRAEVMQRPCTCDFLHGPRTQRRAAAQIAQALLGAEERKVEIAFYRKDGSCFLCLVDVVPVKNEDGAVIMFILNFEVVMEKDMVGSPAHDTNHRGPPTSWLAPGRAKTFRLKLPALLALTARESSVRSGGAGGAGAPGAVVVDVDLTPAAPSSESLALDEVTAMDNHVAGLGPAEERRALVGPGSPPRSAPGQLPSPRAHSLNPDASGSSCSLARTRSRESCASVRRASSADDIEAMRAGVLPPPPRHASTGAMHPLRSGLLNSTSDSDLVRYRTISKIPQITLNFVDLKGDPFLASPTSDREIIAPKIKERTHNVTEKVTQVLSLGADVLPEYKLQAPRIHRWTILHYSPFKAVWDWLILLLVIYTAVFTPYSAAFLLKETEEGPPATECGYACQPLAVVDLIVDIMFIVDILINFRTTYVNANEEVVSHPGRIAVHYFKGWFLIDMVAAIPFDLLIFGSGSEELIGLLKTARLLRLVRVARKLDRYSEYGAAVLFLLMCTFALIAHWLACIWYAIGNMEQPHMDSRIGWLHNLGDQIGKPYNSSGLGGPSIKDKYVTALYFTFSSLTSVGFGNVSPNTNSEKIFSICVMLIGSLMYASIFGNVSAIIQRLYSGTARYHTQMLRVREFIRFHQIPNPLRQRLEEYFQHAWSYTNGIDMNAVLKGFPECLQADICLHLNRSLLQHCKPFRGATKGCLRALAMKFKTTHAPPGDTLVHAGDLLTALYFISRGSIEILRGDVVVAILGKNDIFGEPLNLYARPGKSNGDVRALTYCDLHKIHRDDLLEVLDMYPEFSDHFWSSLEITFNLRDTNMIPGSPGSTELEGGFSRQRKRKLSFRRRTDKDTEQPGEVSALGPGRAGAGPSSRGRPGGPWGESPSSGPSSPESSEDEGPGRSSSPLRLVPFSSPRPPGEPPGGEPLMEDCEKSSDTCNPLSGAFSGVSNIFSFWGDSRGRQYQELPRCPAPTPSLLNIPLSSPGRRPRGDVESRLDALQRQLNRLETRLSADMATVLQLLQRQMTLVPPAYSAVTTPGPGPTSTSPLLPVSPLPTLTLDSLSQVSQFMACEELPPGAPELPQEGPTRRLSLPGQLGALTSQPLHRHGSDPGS

Structure (SMILES) | hERG current change (%, negative = inhibition) at 10uM [%]
COc1ccc(N2CCN(C(C)C(=O)N(C)Cc3ccccc3)CC2)cc1 (stereo not shown) | -17.3
CC12CCC(C(=O)N(CC(O)CN3CCN(Cc4ccccc4)CC3)C1=O)C2(C)C.Cl (stereo not shown) | -6.03
O=C(CNC(=O)c1cccs1)NCC(=O)OCc1ccc(F)cc1 | -13.1
O=[N+]([O-])/C(C(Cl)=C(Cl)Cl)=C(/Sc1ccccc1)N1CCCCC1 | 4.71
CCNC(=O)CSc1nc2cc([N+](=O)[O-])ccc2n1-c1cccc(C(F)(F)F)c1 | -35.8
Cc1nc2ccc(S(=O)(=O)N(C)CC(=O)N3CCc4ccccc4C3)cc2s1 | -53.2
COc1ccc2cc(CN(C(=O)Nc3ccccc3)C3CCCC3)c(=O)[nH]c2c1 | -60.5
O=C(Nc1ccccc1N1CCN(C(=O)c2ccccc2)CC1)c1ccc(Cl)cc1 | -73.2
COc1ccc(C(=O)N2CCN(c3ccccn3)CC2)cc1[N+](=O)[O-] | -14.9
O=C(c1ccc(OC2CCN(CCc3ccccc3)CC2)cc1)N1CCCC(CO)C1 (stereo not shown) | -12.4
CN1C2C=C(N(CCc3ccccc3)C(=O)c3ccc(Cl)cc3)CC1CC2.Cl (stereo not shown) | -74.8
CCC(Cc1ccccc1)NC(=O)CN(C)S(=O)(=O)c1ccc2c(c1)c(=O)n(C)c(=O)n2C (stereo not shown) | -23.5
N#Cc1ccc(/C=N/NC(=O)c2cccc(S(=O)(=O)N3CCOCC3)c2)cc1 | 13.3
O=C(Nc1cccc(S(=O)(=O)N2CCCCC2)c1)c1cc([N+](=O)[O-])ccc1N1CCOCC1 | -64.2
CC(C)CN(C(=O)C1CC1)c1c(N)n(Cc2ccccc2)c(=O)[nH]c1=O | 21.2
Cc1onc(-c2ccccc2)c1C(=O)Nc1sc2c(c1C(N)=O)CCC2 | 6.44
COc1ccc(Cl)cc1NC(=O)CN1CCCCCC1 | -8.36
O=C(O)c1ccc2c(c1)C1C=CCC1C(c1cc3c(cc1Br)OCO3)N2 (stereo not shown) | 21.2
CCOc1ccccc1CN1CCN(CCCn2cccn2)CC1CCO (stereo not shown) | -57.4
CC[C@H](C)[C@H](NC(=O)[C@H](Cc1ccc(O)cc1)NC(=O)[C@@H](N)C(C)C)C(=O)N[C@@H](Cc1cnc[nH]1)C(=O)N1CCC[C@H]1C(=O)N[C@@H](Cc1ccccc1)C(=O)O | 4.75
CCCCC(CC(O)COCCC)C(=O)NN (stereo not shown) | 16.1
COc1cc(N)c(Cl)cc1C(=O)OCC(=O)c1ccc2c(c1)NC(=O)CO2 | 1.68
Cn1cnnc1SCC(=O)N1N=C2/C(=C/c3ccco3)CCCC2C1c1ccco1 (stereo not shown) | -25.6

Structure (SMILES) | hERG current change (%, negative = inhibition) at 10uM [%]
O=C(CCC1CCCN(Cc2ccc3c(c2)CCO3)C1)NCc1ccc(F)c(F)c1 (stereo not shown) | -63.7
CCOC(=O)N1CCN(c2ncnc3c2[nH]c2ccc(F)cc23)CC1 | -2.67
Cc1cccc2cc(CN(Cc3ccccc3)C(=O)N(C)C)c(=O)[nH]c12 | -11.5
Cc1ccc(-n2nnnc2SCC(=O)NNC(=O)c2ccco2)c(C)c1 | -4.35
COc1ccccc1CN(C)C(=O)c1cc(-c2cccs2)nc2ccccc12 | 4.13
COc1ccc(S(=O)(=O)CCC(=O)N(C)c2ccc(OC)cc2OC)cc1 | -12.8
CCCN1CCN(C(=O)c2oc3ccccc3c2NC(=O)C2CC2)CC1 | -42.6
C=CCNC(=O)c1c2c(nc3ccccc13)-c1ccccc1CC2 | -46.4
COc1ccc(NS(=O)(=O)c2cccc(C(=O)N3CCN(Cc4ccc5c(c4)OCO5)CC3)c2)cc1 | -76.8
CN(Cc1ccccc1)C(=O)c1ccc(NC(=O)Cc2cccc(NC(=O)C3CCN(C(=O)C4CCCCC4)CC3)c2)cc1 | 8.47
Cc1cc2c(c(=O)n1CCN(C)C)C(c1ccncc1)C(C#N)=C(N)O2 (stereo not shown) | 19.6
Cc1cc(C)c(NC(=O)CSc2nnc(-c3ccncc3)n2Cc2ccco2)c(Cl)c1 | -52.7
NC(=O)c1ccsc1NC(=O)COC(=O)C1CCCN1C(=O)c1cccs1 (stereo not shown) | -63
O=C(c1ccco1)N1N=C(c2ccccc2)CC1c1ccc2nccnc2c1 (stereo not shown) | -45
CC(=O)n1cc(/C=N/NC(N)=S)c2ccccc21 | -18.4
Cc1ccc(C(=O)N2CCN(c3ccccn3)CC2)cc1[N+](=O)[O-] | 9.02
COc1cccc(C(=O)NC2CCN(CC(=O)Nc3cccc(C)c3C)CC2)c1 | 32.2
CS(=O)(=O)Nc1ccc(C2=NN(C(=O)c3ccco3)C(c3ccc(F)cc3)C2)cc1 (stereo not shown) | -81.1
CCOC(=O)N1CCN(S(=O)(=O)c2ccc(OC)cc2)CC1 | -4.57
O=C(CN1CCN(S(=O)(=O)c2cc(Cl)ccc2Cl)CC1)c1ccc(O)c(O)c1 | 26.3
O=C(Nc1ncnc2sc3c(c12)CCCC3)c1ccncc1 | -14.2
NC(=S)N/N=C1/CCSc2ccc3ccccc3c21 | -23.4
O=C(CSc1ccccc1)NCC1(N2CCOCC2)CCCCC1 | -19

Structure (SMILES) | hERG current change (%, negative = inhibition) at 10uM [%]
COC(=O)c1ccc(N2C(=O)C3CC(C)=C(C)CC3C2=O)cc1 (stereo not shown) | 3.73
CCn1ncc(CN2CCN(Cc3cccc(OC)c3)C(CCO)C2)c1C (stereo not shown) | 7.07
CCOc1ccc2nc3c(cc2c1)CN(CCOC)C(=NC)S3.Cl | 11.2
CC1CCN(c2ccc3nnc(CCC(=O)N4CCN(c5ccccc5F)CC4)n3n2)CC1 | -62.6
O=[N+]([O-])c1ccc(N(CC2CO2)S(=O)(=O)c2ccccc2)cc1 (stereo not shown) | -43.9
Cc1ccc(S(=O)(=O)N(C)c2nc3ccccc3n3c(C(C)C)nnc23)cc1 | -28.1
Cn1c(=O)n(C)c2cc(NS(=O)(=O)c3ccc(F)cc3)ccc21 | 1.38
O=C(NC1CCN(Cc2ccccc2)CC1)c1ccc2c(c1)[nH]c(=O)n2Cc1ccc(F)cc1 | -21.8
COCC1CCCCC1OS(N)(=O)=O (stereo not shown) | 5.38
CCC(=O)Nc1ccc(S(=O)(=O)Nc2ccc(Cl)nn2)cc1.Cl | 11.7
O=C(c1ccc(Br)s1)N1CCN(Cc2ccc3c(c2)OCO3)CC1 | -36.3
COC(=O)c1ccc(NC(=O)CN2CCCC2)cc1 | 5.33
Br.COc1ccccc1N1Cc2ccccc2C1 | -13.2
Cc1[nH]nc(N2CCCCC2)c1[N+](=O)[O-] | -6.37
O=c1c(-c2ccc(Cl)cc2)coc2c(CN3CCCCC3)c(O)ccc12 | -32.7
Cc1ccc(S(=O)(=O)NNC(=O)C(O)(c2ccccc2)c2ccccc2)cc1 | 1.02
COc1cccc(CNc2nc(C(F)(F)F)nc3ccccc23)c1 | 0.0262
O=C(N/N=C/c1c[nH]c2ccc(Br)cc12)C1CC1 | 4.6
CC(=O)N1CCN(C23CC4CC(CC(C4)C2)C3)CC1 | 12.3
C#CCOc1c(Cl)cc(/C=N/O)cc1OC | 4.04
O=C(Nc1cccc(OCC(=O)N2CCOCC2)c1)c1cccc([N+](=O)[O-])c1 | 25.9
CCN(C(=O)CN1CCN(c2cccc(C(F)(F)F)c2)CC1)c1c(N)n(Cc2ccccc2)c(=O)[nH]c1=O | -20.3
COc1ccc(NC(=O)COC(=O)c2cc(Cl)ccc2O)cc1S(=O)(=O)N1CCCCC1 | 10.5

Structure (SMILES) | hERG current change (%, negative = inhibition) at 10uM [%]
COP(=O)(OC)/C(C=O)=N/Nc1ccc([N+](=O)[O-])cc1 | -36.3
CN(C)CCCO/N=C(\c1ccccc1)c1ccncc1.O=C([O-])C(=O)[O-] | 5.25
CCc1nnc(NC(=O)CSc2nnc(COc3ccccc3)n2Cc2ccccc2)s1 | 5.71
CC(NC(=O)N(Cc1ccccc1)Cc1ccc2c(c1)OCO2)(C(F)(F)F)C(F)(F)F | 7.8
O=C(NCCCN1CCN(CCCNC(=O)c2ccccc2F)CC1)c1ccccc1F | -53
CCOc1cc(S(=O)(=O)NCc2ccccc2)c(OCC)cc1-n1cnnn1 | -14.3
O=S(=O)(NCCc1csc(-c2ccccc2)n1)c1cccnc1 | 8.48
CN(CC1CCCN(CCc2ccc(Cl)cc2)C1)C(=O)c1ccco1 (stereo not shown) | -25.5
CC(=O)c1c(C)[nH]c(C(=O)OCC(=O)Nc2cc(C(F)(F)F)ccc2N2CCOCC2)c1C | -56.1
Cc1noc(C(=O)Nc2c(C)nn(Cc3ccccc3)c2C)c1Cl | 4.71
O=C(OCC(=O)N1CCCC1=O)c1cc(S(=O)(=O)N2CCOCC2)ccc1F | -22.5
COc1ccc(CCN(C)C(=O)C2CCN(Cc3ccccc3)CC2)cc1OC.O=C(O)C(=O)O | 3.36
O=C(NCCCc1ccccc1)c1ccc(CS(=O)Cc2ccc(Cl)cc2)o1 (stereo not shown) | -74.3
CCCn1nc(Oc2nc(NCC)nc(NC(C)C)n2)ccc1=O | 1.01
CCn1c(CNc2ccc(Cl)cc2)nnc1SCC(=O)OC1CCCCC1 | -37
CC(=O)Nc1ccccc1C(=O)C(=O)Nc1cccc(C(=O)NCc2ccc(C)cc2)c1 | -58.3
CN(Cc1ccc(F)cc1)C(=O)c1cccc(S(=O)(=O)N2CCN(c3ccc(F)cc3)CC2)c1 | -34.6
COc1ccc(CCNC(=O)c2ccc(CS(=O)Cc3ccc(Cl)cc3)o2)cc1OC (stereo not shown) | -26.7
CCc1cccc(OCC(O)Cn2c(N3CCCCC3)nc3c2c(=O)[nH]c(=O)n3C)c1 (stereo not shown) | 13.7
CCOC(=O)N1CCN(C(=O)COc2cccc3c2CCN(CC)C3=O)CC1 | 6.35
COc1ccccc1N(CC(=O)NC1CCCC1)S(=O)(=O)c1ccc(C)cc1 | -5.82
Cc1cccc(NC(=O)CSc2nc(=O)n(CCN3CCOCC3)c3c2CCCC3)c1C | -23.6
